Columns and labels:
Assay in all cases: DAPPL (digital affinity profiling via proximity ligation, sequencing); 10 mM Tris-HCl pH 7.5, 50 mM NaCl, 1 mM DTT, 4% glycerol, room temperature, 30 min; GST-TFs on glutathione beads, 16-mer random dsDNA library, 0.1% formaldehyde crosslink after washing; high values mean tight binding
FLI1 = target: T1, FLI1 (Homo sapiens, UniProt Q01543 1-452); conditions: protein: recombinant; tags: N-terminal GST; dsDNA, one strand shown
T1 sequence: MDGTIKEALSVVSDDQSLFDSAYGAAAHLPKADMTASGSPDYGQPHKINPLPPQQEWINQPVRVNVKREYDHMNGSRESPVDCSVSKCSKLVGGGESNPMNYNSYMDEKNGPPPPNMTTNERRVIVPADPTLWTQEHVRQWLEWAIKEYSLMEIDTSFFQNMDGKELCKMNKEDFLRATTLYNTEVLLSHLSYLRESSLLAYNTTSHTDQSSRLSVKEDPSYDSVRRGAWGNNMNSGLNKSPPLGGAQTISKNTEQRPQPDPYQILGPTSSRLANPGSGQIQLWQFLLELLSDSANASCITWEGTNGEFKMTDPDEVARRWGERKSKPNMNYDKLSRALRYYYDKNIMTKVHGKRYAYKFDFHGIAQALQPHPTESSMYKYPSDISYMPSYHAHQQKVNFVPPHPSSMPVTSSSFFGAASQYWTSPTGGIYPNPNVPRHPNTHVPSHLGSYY
Method in brief: (§1)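 Beads coated with glutathione captured GST-fused human transcription factors that had been expressed in yeast, and the factors were then given DNA barcodes and pooled with a tag-only sample. The pools were incubated with 200 nmole of a random double-stranded 16-mer DNA library in Tris/NaCl/DTT/glycerol buffer for 30 min at room temperature, washed, crosslinked with 0.1% formaldehyde and proximity-ligated with BsaI/T4 ligase at 37 °C for 1 h. PCR amplification and Illumina NextSeq500 sequencing came last. Binding signal is each hexamer's read frequency for a factor divided by its frequency for the tag-only sample.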

ELK1 = target: T2, ELK1 (Homo sapiens, UniProt P19419 1-428); conditions: protein: recombinant; tags: N-terminal GST; dsDNA, one strand shown
T2 sequence: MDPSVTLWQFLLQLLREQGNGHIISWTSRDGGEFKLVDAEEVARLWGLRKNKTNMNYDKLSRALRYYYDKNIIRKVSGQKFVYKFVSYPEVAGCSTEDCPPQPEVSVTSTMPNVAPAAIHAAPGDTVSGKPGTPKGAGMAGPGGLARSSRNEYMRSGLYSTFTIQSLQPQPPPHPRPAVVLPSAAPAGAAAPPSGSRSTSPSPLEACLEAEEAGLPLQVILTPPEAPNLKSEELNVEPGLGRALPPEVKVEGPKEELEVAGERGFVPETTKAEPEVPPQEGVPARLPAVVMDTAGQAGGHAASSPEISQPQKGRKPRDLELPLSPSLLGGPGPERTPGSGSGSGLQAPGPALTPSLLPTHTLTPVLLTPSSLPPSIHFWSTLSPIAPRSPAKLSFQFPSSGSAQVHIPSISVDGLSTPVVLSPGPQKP
Method in brief: as §1

GABPA = target: T3, GABPA (Homo sapiens, UniProt Q06546 1-454); conditions: protein: recombinant; tags: N-terminal GST; dsDNA, one strand shown
T3 sequence: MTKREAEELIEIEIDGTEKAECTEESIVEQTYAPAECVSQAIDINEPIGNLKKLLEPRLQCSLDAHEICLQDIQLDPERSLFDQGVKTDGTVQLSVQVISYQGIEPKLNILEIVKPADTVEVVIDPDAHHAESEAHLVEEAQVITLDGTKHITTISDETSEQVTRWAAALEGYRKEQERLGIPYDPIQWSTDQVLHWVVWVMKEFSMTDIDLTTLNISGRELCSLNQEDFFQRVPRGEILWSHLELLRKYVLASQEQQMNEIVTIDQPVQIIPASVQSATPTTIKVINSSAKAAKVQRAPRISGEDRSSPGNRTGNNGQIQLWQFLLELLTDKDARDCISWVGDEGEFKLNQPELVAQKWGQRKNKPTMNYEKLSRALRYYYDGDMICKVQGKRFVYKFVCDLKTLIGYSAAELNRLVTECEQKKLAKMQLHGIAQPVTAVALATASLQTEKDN
Method in brief: as §1

ERG = target: T4, ERG (Homo sapiens, UniProt P11308 1-479); conditions: protein: recombinant; tags: N-terminal GST; dsDNA, one strand shown
T4 sequence: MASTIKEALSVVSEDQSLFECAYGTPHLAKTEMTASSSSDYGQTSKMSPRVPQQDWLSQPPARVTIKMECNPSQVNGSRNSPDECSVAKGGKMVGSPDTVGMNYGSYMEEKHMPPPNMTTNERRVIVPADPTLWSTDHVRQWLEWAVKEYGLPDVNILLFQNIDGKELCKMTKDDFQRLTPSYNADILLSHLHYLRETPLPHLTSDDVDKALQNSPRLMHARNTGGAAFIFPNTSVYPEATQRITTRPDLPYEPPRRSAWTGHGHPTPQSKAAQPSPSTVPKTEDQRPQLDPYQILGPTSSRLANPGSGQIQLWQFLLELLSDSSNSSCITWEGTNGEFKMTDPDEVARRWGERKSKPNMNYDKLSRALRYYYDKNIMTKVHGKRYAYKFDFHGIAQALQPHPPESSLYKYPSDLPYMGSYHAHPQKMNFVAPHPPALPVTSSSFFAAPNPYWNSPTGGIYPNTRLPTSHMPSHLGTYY
Method in brief: as §1

ELF1 = ELF1 (Homo sapiens, UniProt P32519 1-619); conditions: protein: recombinant; tags: N-terminal GST; dsDNA, one strand shown
Chain of ELF1 (P32519 whole entry): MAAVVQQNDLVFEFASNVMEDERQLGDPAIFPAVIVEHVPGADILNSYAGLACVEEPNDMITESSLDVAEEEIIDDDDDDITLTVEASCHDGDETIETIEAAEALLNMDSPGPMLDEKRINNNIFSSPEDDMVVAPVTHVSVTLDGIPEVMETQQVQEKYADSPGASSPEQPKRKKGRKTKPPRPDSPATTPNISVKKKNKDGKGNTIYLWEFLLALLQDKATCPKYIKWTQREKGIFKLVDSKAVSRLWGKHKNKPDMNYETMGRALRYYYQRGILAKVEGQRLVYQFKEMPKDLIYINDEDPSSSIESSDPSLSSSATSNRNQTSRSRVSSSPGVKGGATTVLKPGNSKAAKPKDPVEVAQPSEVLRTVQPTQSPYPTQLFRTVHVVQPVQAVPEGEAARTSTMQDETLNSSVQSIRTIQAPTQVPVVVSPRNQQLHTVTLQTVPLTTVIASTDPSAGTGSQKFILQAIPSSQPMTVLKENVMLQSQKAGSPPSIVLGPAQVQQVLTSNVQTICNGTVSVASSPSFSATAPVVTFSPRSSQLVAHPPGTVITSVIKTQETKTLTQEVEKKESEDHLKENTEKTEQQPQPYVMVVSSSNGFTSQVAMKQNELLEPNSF
Method in brief: as §1

EHF = target: T5, EHF (Homo sapiens, UniProt Q9NZC4 1-300); conditions: protein: recombinant; tags: N-terminal GST; dsDNA, one strand shown
T5 sequence: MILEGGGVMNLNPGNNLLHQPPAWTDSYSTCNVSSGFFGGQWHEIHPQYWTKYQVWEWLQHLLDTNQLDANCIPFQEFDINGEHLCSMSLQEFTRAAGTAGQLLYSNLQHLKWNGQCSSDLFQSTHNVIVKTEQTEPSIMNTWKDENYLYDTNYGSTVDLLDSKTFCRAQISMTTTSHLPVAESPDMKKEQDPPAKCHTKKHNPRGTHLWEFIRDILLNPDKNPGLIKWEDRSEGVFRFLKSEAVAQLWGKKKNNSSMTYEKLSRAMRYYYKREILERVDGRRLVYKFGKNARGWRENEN
Method in brief: as §1

SPI1 = SPI1 (Homo sapiens, UniProt P17947 1-270); conditions: protein: recombinant; tags: N-terminal GST; dsDNA, one strand shown
Method in brief: as §1

SPIB = SPIB (Homo sapiens, UniProt Q01892 1-262); conditions: protein: recombinant; tags: N-terminal GST; dsDNA, one strand shown
Chain of SPIB (Q01892 whole entry): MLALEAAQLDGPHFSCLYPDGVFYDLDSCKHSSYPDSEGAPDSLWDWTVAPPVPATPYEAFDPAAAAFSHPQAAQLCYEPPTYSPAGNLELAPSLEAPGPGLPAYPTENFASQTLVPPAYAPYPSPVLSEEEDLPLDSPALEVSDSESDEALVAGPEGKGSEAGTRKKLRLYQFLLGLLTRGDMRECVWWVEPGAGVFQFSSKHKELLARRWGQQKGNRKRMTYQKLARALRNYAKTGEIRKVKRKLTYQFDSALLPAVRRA
Method in brief: as §1

ELK3 = target: T6, ELK3 (Homo sapiens, UniProt P41970 1-407); conditions: protein: recombinant; tags: N-terminal GST; dsDNA, one strand shown
T6 sequence: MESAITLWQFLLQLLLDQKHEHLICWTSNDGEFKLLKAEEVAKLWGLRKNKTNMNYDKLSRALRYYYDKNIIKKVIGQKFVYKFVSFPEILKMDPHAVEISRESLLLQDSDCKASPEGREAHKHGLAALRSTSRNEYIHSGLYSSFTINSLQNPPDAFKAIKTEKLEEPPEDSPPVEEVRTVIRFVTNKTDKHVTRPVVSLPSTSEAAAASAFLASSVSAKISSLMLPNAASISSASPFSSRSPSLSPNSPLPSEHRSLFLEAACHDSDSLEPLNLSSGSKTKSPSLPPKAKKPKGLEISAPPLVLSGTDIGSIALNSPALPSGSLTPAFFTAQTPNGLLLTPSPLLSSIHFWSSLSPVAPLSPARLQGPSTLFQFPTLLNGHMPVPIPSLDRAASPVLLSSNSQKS
Method in brief: as §1

FEV = target: T7, FEV (Homo sapiens, UniProt Q99581 1-238); conditions: protein: recombinant; tags: N-terminal GST; dsDNA, one strand shown
T7 sequence: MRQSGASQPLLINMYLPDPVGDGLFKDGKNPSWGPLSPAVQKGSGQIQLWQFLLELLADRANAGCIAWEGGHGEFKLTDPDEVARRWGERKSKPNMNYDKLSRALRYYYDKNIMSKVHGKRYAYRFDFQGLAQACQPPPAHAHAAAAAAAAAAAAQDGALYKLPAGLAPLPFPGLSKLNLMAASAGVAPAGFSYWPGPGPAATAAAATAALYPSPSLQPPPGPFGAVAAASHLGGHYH
Method in brief: as §1

ETV5 = ETV5 (Homo sapiens, UniProt P41161 1-510); conditions: protein: recombinant; tags: N-terminal GST; dsDNA, one strand shown
Chain of ETV5 (P41161 whole entry): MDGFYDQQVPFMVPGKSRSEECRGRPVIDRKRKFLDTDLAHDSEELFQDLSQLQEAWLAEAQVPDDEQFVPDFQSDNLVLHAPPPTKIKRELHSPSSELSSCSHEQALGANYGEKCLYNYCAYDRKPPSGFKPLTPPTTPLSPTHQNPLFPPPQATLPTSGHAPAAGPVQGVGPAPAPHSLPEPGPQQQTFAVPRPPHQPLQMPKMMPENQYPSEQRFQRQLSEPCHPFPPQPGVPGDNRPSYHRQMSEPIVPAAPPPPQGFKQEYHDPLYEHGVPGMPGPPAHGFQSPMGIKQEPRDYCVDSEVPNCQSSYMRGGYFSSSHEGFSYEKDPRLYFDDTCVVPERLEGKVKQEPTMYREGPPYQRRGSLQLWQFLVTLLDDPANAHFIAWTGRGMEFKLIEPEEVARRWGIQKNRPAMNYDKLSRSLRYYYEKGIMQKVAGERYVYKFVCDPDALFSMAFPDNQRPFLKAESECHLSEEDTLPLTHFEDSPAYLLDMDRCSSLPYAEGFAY
Method in brief: as §1

HSF1 = HSF1 (Homo sapiens, UniProt Q00613 1-529); conditions: protein: recombinant; tags: N-terminal GST; chain copies: 3; dsDNA, one strand shown
Chain of HSF1 (Q00613 whole entry): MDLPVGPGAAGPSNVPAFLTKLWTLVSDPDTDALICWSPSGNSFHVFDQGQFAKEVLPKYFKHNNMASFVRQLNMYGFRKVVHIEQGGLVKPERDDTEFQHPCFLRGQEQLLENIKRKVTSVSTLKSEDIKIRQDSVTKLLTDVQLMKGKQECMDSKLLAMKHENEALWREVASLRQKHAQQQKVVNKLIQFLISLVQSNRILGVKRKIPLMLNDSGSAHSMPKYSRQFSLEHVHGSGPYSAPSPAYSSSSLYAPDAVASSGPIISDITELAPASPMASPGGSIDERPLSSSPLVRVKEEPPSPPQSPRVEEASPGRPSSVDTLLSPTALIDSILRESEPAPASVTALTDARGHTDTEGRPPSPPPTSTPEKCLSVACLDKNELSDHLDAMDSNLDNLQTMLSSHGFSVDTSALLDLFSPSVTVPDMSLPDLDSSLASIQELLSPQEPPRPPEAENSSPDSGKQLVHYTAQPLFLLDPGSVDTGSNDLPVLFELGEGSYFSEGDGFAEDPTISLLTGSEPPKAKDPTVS
Method in brief: as §1

SPIC = target: T8, SPIC (Homo sapiens, UniProt Q8N5J4 1-248); conditions: protein: recombinant; tags: N-terminal GST; dsDNA, one strand shown
T8 sequence: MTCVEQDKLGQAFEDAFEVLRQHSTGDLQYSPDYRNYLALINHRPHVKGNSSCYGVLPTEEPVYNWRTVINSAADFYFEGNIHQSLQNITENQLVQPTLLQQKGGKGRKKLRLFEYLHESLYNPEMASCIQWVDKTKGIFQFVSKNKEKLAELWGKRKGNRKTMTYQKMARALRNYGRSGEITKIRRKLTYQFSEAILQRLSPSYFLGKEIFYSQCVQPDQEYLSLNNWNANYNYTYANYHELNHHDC
Method in brief: as §1

ELF4 = ELF4 (Homo sapiens, UniProt Q99607 1-663); conditions: protein: recombinant; tags: N-terminal GST; dsDNA, one strand shown
Chain of ELF4 (Q99607 whole entry): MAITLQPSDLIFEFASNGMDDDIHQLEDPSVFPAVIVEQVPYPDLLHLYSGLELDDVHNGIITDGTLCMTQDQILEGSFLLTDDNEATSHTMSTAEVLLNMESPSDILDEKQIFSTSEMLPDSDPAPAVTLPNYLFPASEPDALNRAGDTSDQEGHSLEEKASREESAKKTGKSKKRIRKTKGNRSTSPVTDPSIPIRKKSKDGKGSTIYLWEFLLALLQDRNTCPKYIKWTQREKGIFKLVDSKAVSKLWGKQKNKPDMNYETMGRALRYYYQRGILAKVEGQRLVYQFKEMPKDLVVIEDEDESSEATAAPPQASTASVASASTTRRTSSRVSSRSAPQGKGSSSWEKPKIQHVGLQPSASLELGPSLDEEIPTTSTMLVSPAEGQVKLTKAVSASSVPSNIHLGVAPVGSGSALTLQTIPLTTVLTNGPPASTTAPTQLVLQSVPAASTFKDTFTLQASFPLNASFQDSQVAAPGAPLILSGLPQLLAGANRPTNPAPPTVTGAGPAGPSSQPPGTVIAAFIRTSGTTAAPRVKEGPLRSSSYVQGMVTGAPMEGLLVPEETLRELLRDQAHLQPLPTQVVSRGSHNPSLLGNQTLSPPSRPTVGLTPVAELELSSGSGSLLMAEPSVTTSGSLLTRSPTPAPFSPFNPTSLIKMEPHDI
Method in brief: as §1

ELK4 = target: T9, ELK4 (Homo sapiens, UniProt P28324-2 1-405); conditions: protein: recombinant; tags: N-terminal GST; dsDNA, one strand shown
T9 sequence: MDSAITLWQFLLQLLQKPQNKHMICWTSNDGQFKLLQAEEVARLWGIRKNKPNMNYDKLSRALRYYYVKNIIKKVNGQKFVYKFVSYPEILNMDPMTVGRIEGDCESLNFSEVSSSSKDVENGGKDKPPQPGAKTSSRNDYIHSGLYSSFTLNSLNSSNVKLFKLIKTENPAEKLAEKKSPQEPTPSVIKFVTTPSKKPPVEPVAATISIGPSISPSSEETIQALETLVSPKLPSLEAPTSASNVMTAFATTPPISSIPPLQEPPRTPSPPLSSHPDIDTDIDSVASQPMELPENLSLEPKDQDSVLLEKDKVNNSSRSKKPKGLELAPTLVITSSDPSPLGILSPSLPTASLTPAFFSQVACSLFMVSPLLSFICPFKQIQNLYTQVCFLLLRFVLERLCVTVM
Method in brief: as §1

ETV2 = target: T10, ETV2 (Homo sapiens, UniProt O00321 1-342); conditions: protein: recombinant; tags: N-terminal GST; dsDNA, one strand shown
T10 sequence: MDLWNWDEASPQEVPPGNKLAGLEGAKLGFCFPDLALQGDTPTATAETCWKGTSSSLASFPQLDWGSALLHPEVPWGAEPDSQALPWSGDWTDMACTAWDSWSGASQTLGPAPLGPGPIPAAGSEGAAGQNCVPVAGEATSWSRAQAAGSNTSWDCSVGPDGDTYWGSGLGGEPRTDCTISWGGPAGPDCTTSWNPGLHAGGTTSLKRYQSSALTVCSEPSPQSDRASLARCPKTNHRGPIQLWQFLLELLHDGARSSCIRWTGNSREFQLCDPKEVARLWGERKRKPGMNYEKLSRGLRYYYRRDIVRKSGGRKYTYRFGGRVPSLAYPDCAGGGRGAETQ
Method in brief: as §1

ELF3 = target: T11, ELF3 (Homo sapiens, UniProt P78545 1-371); conditions: protein: recombinant; tags: N-terminal GST; dsDNA, one strand shown
T11 sequence: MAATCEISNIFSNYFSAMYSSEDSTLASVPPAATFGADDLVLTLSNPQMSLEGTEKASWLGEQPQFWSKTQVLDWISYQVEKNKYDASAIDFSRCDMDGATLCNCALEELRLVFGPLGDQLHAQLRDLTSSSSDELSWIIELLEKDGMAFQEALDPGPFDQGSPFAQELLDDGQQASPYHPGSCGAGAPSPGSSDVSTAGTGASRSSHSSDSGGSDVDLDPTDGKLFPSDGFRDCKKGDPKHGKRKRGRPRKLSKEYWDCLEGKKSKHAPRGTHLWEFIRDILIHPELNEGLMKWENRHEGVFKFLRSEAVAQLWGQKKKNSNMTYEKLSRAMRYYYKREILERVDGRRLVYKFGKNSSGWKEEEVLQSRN
Method in brief: as §1

CRX = CRX (Homo sapiens, UniProt O43186 1-299); conditions: protein: recombinant; tags: N-terminal GST; dsDNA, one strand shown
Chain of CRX (O43186 whole entry): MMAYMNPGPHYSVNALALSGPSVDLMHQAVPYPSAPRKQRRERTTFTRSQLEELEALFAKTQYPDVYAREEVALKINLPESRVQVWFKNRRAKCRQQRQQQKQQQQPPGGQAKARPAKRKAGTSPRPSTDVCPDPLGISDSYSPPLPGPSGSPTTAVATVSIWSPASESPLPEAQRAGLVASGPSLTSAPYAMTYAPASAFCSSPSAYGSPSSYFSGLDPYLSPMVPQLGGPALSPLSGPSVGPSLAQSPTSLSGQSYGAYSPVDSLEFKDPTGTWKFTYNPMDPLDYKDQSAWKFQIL
Method in brief: as §1

ETV1 = ETV1 (Homo sapiens, UniProt P50549 1-477); conditions: protein: recombinant; tags: N-terminal GST; dsDNA, one strand shown
Chain of ETV1 (P50549 whole entry): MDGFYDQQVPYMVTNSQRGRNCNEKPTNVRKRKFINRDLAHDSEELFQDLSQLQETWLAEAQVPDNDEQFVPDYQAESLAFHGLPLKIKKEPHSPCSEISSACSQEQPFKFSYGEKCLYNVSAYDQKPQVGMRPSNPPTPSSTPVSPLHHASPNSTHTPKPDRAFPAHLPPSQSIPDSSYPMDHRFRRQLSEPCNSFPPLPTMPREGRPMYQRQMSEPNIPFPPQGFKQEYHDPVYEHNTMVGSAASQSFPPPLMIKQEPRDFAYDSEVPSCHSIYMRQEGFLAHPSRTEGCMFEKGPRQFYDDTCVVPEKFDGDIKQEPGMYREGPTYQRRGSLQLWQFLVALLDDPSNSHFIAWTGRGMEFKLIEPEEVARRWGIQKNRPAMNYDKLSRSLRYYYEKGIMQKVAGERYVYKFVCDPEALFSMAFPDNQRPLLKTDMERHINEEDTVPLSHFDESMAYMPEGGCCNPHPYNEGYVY
Method in brief: as §1

TATCTT
binding signal (FLI1): 1.46 fold enrichment (6-mer frequency, TF over GST control)
binding signal (ELK1): 1.31 fold enrichment (6-mer frequency, TF over GST control)
binding signal (GABPA): 1.38 fold enrichment (6-mer frequency, TF over GST control)
binding signal (ERG): 1.26 fold enrichment (6-mer frequency, TF over GST control)
binding signal (ELF1): 1.36 fold enrichment (6-mer frequency, TF over GST control)
binding signal (EHF): 1.3 fold enrichment (6-mer frequency, TF over GST control)
binding signal (SPI1): 1.3 fold enrichment (6-mer frequency, TF over GST control)
binding signal (SPIB): 1.28 fold enrichment (6-mer frequency, TF over GST control)
binding signal (ELK3): 1.24 fold enrichment (6-mer frequency, TF over GST control)
binding signal (FEV): 1.33 fold enrichment (6-mer frequency, TF over GST control)
binding signal (ETV5): 1.22 fold enrichment (6-mer frequency, TF over GST control)
binding signal (HSF1): 1.48 fold enrichment (6-mer frequency, TF over GST control)
binding signal (SPIC): 1.27 fold enrichment (6-mer frequency, TF over GST control)
binding signal (ELF4): 1.24 fold enrichment (6-mer frequency, TF over GST control)
binding signal (ELK4): 1.38 fold enrichment (6-mer frequency, TF over GST control)
binding signal (ETV2): 1.53 fold enrichment (6-mer frequency, TF over GST control)
binding signal (ELF3): 1.34 fold enrichment (6-mer frequency, TF over GST control)
binding signal (CRX): 1.91 fold enrichment (6-mer frequency, TF over GST control)
binding signal (ETV1): 1.22 fold enrichment (6-mer frequency, TF over GST control)

Source: paper PMC7862700, “An all-to-all approach to the identification of sequence-specific readers for epigenetic DNA modifications on cytosine”
